± gives the standard deviation of the averaged measurements. Over roughly 3,800 compounds, “cell shape (eccentricity) Z-score vs DMSO control” has its median near 1.1; the lowest 2% begin near -4.7. What follows is part of a selection rich in the lowest values, with near analogues and random picks from the rest.
Test system: human monocyte-derived macrophages (M0)
Assay: cell shape (eccentricity) Z-score vs DMSO control; higher = more elongated, M2-like morphology
Details: 20 µM; 24 h; macrophage state: M0 (M-CSF)
Description: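 Primary human monocyte-derived macrophages (M-CSF differentiated, pooled from 4 donors, 5000 cells/well in 384-well plates) were treated with each compound at 20 uM for 24 h, then fixed and stained with phalloidin/DAPI and imaged on an Opera Phenix (6 fields, about 1000 cells/well). Cell eccentricity was measured with CellProfiler, and a Z-score (t-test) was computed against 4 DMSO control wells in the same row. Negative values mean round (M1-like) cells and positive values mean elongated (M2-like) cells; the paper's hit cutoffs are Z <= -4 (M1) and Z >= 6 (M2). Scale: negative = round, M1-like.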

Compound | cell shape (Z-score)
Cc1ccc2c(c1)Cc1c(C(=O)NC3CCCCC3)nn(-c3ccc(Cl)cc3Cl)c1-2 | 2.43
COc1cc(Br)c(OC)c2c1C(CN)C2 (stereo not given) | -4.96
COc1ccc2c(c1)[nH]c1c(C)nccc12 | -5.5
Clc1ccc(C(OCCN2CCCCC2)c2ccccc2)cc1 (stereo not given) | 9.16
CN1c2ccccc2C(NCCCCCCC(=O)O)c2ccc(Cl)cc2S1(=O)=O (stereo not given) | 0.787
N#CC(C#N)=Cc1cc(O)c(O)c([N+](=O)[O-])c1 | -0.026
CC(=O)O[C@@H]1CC2C(C)(C)C(=O)C=C[C@]2(C)C2CC[C@]3(C)C(=CC(=O)O[C@H]3c3ccoc3)[C@@]21C (stereo not given in full) | -6.06
CC(C)(O)CCC(=O)[C@](C)(O)[C@H]1[C@H](O)C[C@@]2(C)[C@@H]3CC=C4C(C=C(O[C@@H]5O[C@H](CO)[C@@H](O)[C@H](O)[C@H]5O)C(=O)C4(C)C)[C@]3(C)C(=O)C[C@]12C (stereo not given in full) | 1.51
CCCCC/C=C\C/C=C\C/C=C\C/C=C\CCCC(=O)NCc1ccc(O)c(OC)c1 | -0.144
CC12C(=O)OC(=O)C1(C)C1CCC2O1 (stereo not given) | -12.8
Fc1ccc(C(OCCN2CCN(CCCc3ccccc3)CC2)c2ccc(F)cc2)cc1 | -0.302
CC(N)Cn1ccc2cc(F)c(Cl)cc21 (stereo not given) | 0.211
c1ccc(CCCN2CCN(CCOC(c3ccccc3)c3ccccc3)CC2)cc1 | 4.69
O=C(Cc1ccc(Cl)c(Cl)c1)N1CCCCC1CN1CCCC1 (stereo not given) | -0.746
C[C@H]1O[C@@H](O[C@H]2CC[C@]3(CO)C4CC[C@]5(C)[C@@H](C6=CC(=O)OC6)CC[C@]5(O)[C@@H]4CC[C@H]3C2)[C@H](O)[C@H](O)[C@@H]1O[C@@H]1O[C@H](CO)[C@@H](O)[C@H](O)[C@H]1O (stereo not given in full) | -6
O=C1c2ccccc2C(=O)c2ccccc21 | 1.99
COc1ccc2c(c1O)-c1cc(O)cc3c1[C@@H](C2)N(C)CC3 | 0.611
C[C@@]12C[C@@H](c3ccoc3)OC(=O)C1CC[C@]1(C)[C@H]2[C@H]2C=C[C@]1(O)C(=O)O2 (stereo not given in full) | -0.795
C=C1[C@@H](C)[C@H]2[C@H](Cc3ccccc3)NC(=O)[C@]23OC(=O)/C=C/[C@H](O)CCC[C@@H](C)C/C=C/[C@H]3[C@@H]1O | -24.4
CCNC(=O)C1OC(n2cnc3c(N)ncnc32)C(O)C1O (stereo not given) | 4.21
CC(=Cc1csc(C)n1)[C@H]1C[C@@H]2O[C@]2(C)CCC[C@H](C)[C@H](O)[C@@H](C)C(=O)C(C)(C)[C@@H](O)CC(=O)O1 | 0.111
CC(C)[C@]12O[C@H]1[C@@H]1O[C@]13[C@]1(O[C@H]1CC1C4=C(CC[C@@]13C)C(=O)OC4)[C@@H]2O (stereo not given in full) | 8.48

Compound | cell shape (Z-score)
O=c1[nH]c2ccccc2n1CCCN1CCC(n2c(=O)[nH]c3cc(Cl)ccc32)CC1 | -1.03
COc1cc2c(c(OC)c1OC)-c1ccc(OC)c(=O)cc1C(NC(C)=O)CC2 (stereo not given) | 8.73
CC1=CC(=O)c2c(O)cccc2C1=O | -4.68
COc1cc([C@@H]2c3cc4c(cc3[C@H](OC(C)=O)[C@H]3COC(=O)[C@H]23)OCO4)cc(OC)c1OC | 9.18
C=C[C@H]1C[N@@]2CC[C@H]1C[C@H]2[C@H](O)c1ccnc2ccccc12 | 2.46
CC(C)CC1C(=O)N2CCC[C@H]2C2(O)O[C@](NC(=O)C3C=C4c5cccc6[nH]c(Br)c(c56)C[C@H]4N(C)C3)(C(C)C)C(=O)N12 (stereo not given in full) | 4.71
c1ccc2c(c1)[I+]c1ccccc1-2 | -7.52
CN1CCc2cc3c(cc2[C@H]1C1OC(=O)c2c1ccc1c2OCO1)OCO3 (stereo not given in full) | 0.327
Cc1c(C(=O)c2cccc3ccccc23)c2cccc3c2n1[C@@H](CN1CCOCC1)CO3 | 3.85
CC(C)(C)c1cc(C=C(C#N)C#N)cc(C(C)(C)C)c1O | -0.65
C(=C\c1ccccc1)/CN1CCN(CCOC(c2ccccc2)c2ccccc2)CC1 | -5.62
C[C@H]1O[C@@H](O[C@H]2CC[C@]3(CO)C4CC[C@]5(C)[C@@H](C6=CC(=O)OC6)CC[C@]5(O)C4CC[C@H]3C2)[C@H](O)[C@H](O)[C@@H]1O (stereo not given in full) | 1.31
Cc1c([N+](=O)[O-])oc2ccc3ccccc3c12 | -0.364
CCOC(=O)c1ncn2c1CN(C)C(=O)c1cc(N=[N+]=[N-])ccc1-2 | 2.52
CC(C)(O)/C=C/C(=O)[C@](C)(O)C1[C@H](O)C[C@@]2(C)C3CC=C4C(CC(=O)C(=O)C4(C)C)[C@]3(C)C(=O)C[C@]12C (stereo not given in full) | -23.9
O=C(N[C@H]1CN2CCC1CC2)c1ccc(Cl)cc1 | 1.37
C(=Cc1ccccc1)CN1CCN(CCOC(c2ccccc2)c2ccccc2)CC1 | 1.98
CC(C)NCC(O)c1ccc(N)c(C#N)c1 (stereo not given) | -0.285
CN1C[C@H](C(=O)N[C@]2(C)O[C@@]3(O)[C@@H]4CCCN4C(=O)[C@H](Cc4ccccc4)N3C2=O)C[C@@H]2c3cccc4[nH]cc(c34)C[C@H]21 | 3.57
CN([N+][O-])c1cc(O)ccc1O | -4.54
O=c1[nH]c2ccccc2n1C1CCN(CCCC(c2ccc(F)cc2)c2ccc(F)cc2)CC1 | -6.33
COc1ccc2c3c([nH]c2c1)[C@H](CC(C)C)N1C(=O)[C@H](CCC(=O)OC(C)(C)C)NC(=O)[C@@H]1C3 | 9.45

Compound | cell shape (Z-score)
C[C@]12CCC3C(CC[C@]4(O)C[C@@H](O)CC[C@]34C=O)[C@@]1(O)CCC2C1=CC(=O)OC1 (stereo not given in full) | -3.05
CC(=O)O[C@@H]1C[C@@]2(C)[C@H](c3ccoc3)C[C@H]3O[C@]32[C@]2(C)C(=O)C(=O)C3C(C)(C)C(=O)C=C[C@]3(C)C12 (stereo not given in full) | -3.62
C=CCC1(C(C)CCC)C(=O)N=C(S)NC1=O (stereo not given) | 2.85
CC(C)c1c(CN(C)C(C)Cc2ccccc2)n(C)n(-c2ccccc2)c1=O (stereo not given) | 2.2
CC(C)(O)c1cc(O)c2c(c1)CCC1C(C)(C(=O)O)CCCC21C (stereo not given) | 0.93
CN(C)C(=O)Oc1cc(OC(=O)N(C)C)cc(C(O)CNC(C)(C)C)c1 (stereo not given) | 2.11
CC(=O)O[C@@H](c1nc2ccccc2c(=O)n1[C@@H]1C[C@@]2(OC1=O)c1ccccc1N1C(=O)[C@H](C)N(O)[C@@H]12)C(C)C | 2.14
O=c1ccc2cc(O[C@@H]3O[C@H](CO)[C@@H](O)[C@H](O)[C@H]3O)c(O)cc2o1 | 2.48
CCCN(CCC)C1CCc2c(OC)cccc2C1C (stereo not given) | 4.87
c1cncc(C2=NCCC2)c1 | 0.998
Cc1c(C(=O)c2cccc3ccccc23)c2cccc3c2n1[C@H](CN1CCOCC1)CO3 | -5.15
CC1(C)C(=O)C=C[C@@]2(C)C1C[C@@H](O)[C@]1(C)C2CC[C@@]2(C)[C@H](c3ccoc3)OC(=O)[C@H]3O[C@]321 (stereo not given in full) | 1.86
Fc1ccc(C(OCCN2CCN(CC=Cc3ccccc3)CC2)c2ccc(F)cc2)cc1 | -4.91
C=CCN1C[C@H](C)N([C@H](c2ccc(C(=O)N(CC)CC)cc2)c2cccc(O)c2)C[C@H]1C | 1.38
CO[C@@H]1[C@H](O)[C@@H](O[C@@H]2C[C@H]3CC[C@@H]4C(CC[C@]5(C)[C@@H](C6=CC(=O)OC6)CC[C@]45O)[C@@]3(C)[C@H](O)C2)O[C@H](C)[C@@H]1O[C@@H]1O[C@H](CO)[C@@H](O)[C@H](O)[C@H]1O (stereo not given in full) | -2.59 ± 0.87
O=C1NCN(c2ccccc2)C12CCN(CCCOc1ccc(F)cc1)CC2 | 1.17
C/C=C/c1ccc2c(c1)OCO2 | 2.7
CC[C@@H](C(=O)[C@@H](C)[C@@H](O)[C@H](C)[C@@H]1O[C@@H]([C@@H](CC)C(=O)O)CC[C@@H]1C)[C@H]1OC2(C=C[C@@H](O)[C@]3(CC[C@@](C)(C4CC[C@](O)(CC)[C@H](C)O4)O3)O2)[C@H](C)C[C@@H]1C (stereo not given in full) | 1.16
CC(=O)O[C@H]1C[C@@H](OC(C)=O)C(C)(C)C2C[C@@H](OC(C)=O)[C@]3(C)C(CC[C@@]4(C)[C@H](c5ccoc5)C(=O)[C@H]5O[C@]543)[C@]21C (stereo not given in full) | 0.275
O=C1Nc2ccccc2C2(CCN(CCc3ccc(C(F)(F)F)cc3)CC2)O1 | -0.107
CCCn1c(C)c(C(=O)c2cccc3ccccc23)c2ccccc21 | 1.57
